# Many of the other results were omitted from the sample, so hits are more common in it than they were.
# Pf Dd2 growth: Plasmodium falciparum Dd2 growth inhibition; Potency, µM (titrated, usually from 28.9 µM), without a hit: at the top dose activity, negative = inhibition, most hits filed as inhibitors; 4.3% of 120,000 active; P. falciparum Dd2 growth, SYBR Green, 72 h; active means well fitted inhibition curve with a large enough effect;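 further: plate controls were DMSO vehicle for no effect and reference drug for full effect; nearly all actives have a fitted effect of over 65% in size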
#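 Infected erythrocytes (Dd2, 0.3% parasitemia, 2.5% hematocrit final) are added to compound in RPMI-1640/Albumax II medium, grown 72 h at 37C in low oxygen, then lysed with saponin/Triton-X containing SYBR Green and read by fluorescence.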
# An asterisk follows results filed as active; i = inactive; [ ] = another dose, or the depositor's remark. Potency means the concentration at half of the fitted maximal effect.
SMILES,Pf Dd2 growth
C=CCNC(=O)CCc1c(C)nn(-c2ccc(F)cc2)c1Oc1ccccc1,7.94µM*
COc1ccc(-c2noc([C@@H]3CCCN3C(=O)COc3cccc(C)c3)n2)cc1OC,i
O=C(NCCc1cccs1)C1CN(S(=O)(=O)C2CC2)CC12CCCCC2 (stereo not given),-14.7%
COc1ccc(C)cc1NC(=O)CSc1ccc(-c2ccccn2)nn1,8.91µM*
CN1CCC(N2CC[C@@H]3[C@H]2C(=O)NC[C@H](CCC(=O)Nc2ccccc2)N3C)CC1,29.5%[44.1 µM]
O=C(c1ccc(C2CCCNC2)cc1)N1CCC(Oc2cccc(F)c2)CC1 (stereo not given),12.6µM*
Cc1ccc(N2CCN(c3nc(C(=O)O)cs3)CC2)cc1,-3.2%
CN1C(=O)C(CC(=O)NC2CCC(O)CC2)(Cc2ccccc2)c2ccccc21 (stereo not given),9.2%
COCCn1c(=O)c2c(n1Cc1ccccc1)CN(Cc1cccnc1OC)CC2,-16.0%[44.1 µM]
Cc1cc(C)n(CC(=O)N2CC(F)(F)C[C@H]2c2nc(C)no2)n1,4.7%
CN(Cc1ccccc1)C(=O)C1(c2ccc(NC(=O)C3CC3)cc2)CCCCC1,4.47µM*
COc1ccccc1N1CCN(C(=O)CSc2n[nH]c(-c3ccccc3)n2)CC1,-2.3%
CCOc1ccccc1C(=O)NCC(=O)N1CCN(c2ccccn2)CC1,i
O=C(NCc1csc2c1CCCC2)C(c1cccnc1)N1CCOCC1 (stereo not given),-4.8%
O=C(NC1CC1)[C@@H]1C[C@H](Oc2cccnc2)CN1C(=O)Cc1cccc(F)c1,14.9%
O=C(C1CN(c2cccc(Cl)c2)C(=O)N1)N1CCCC1 (stereo not given),12.1%[44.1 µM]
CC(c1cccs1)N(C)Cc1cccc(C(F)(F)F)c1 (stereo not given),16.0%[44.1 µM]
COc1ccc(Nc2cc(C(=O)NCCCN(C)C3CCCCC3)c3ccccc3n2)cc1,5.62µM*
Cc1nn(Cc2ccccc2)c(C)c1[C@@H]1C=C[C@@H](NC(=O)CSCC(=O)O)C1,i
CCCN(CC1CCOC1)C(=O)Nc1cccc(Cl)c1 (stereo not given),i[5.79 µM]
CCOc1ccc(CN2CCN(c3nc(C)cc(NC)n3)CC2CCO)cc1 (stereo not given),-18.5%
COCC(=O)N1CCCC(C(=O)NCc2ccc3nsnc3c2)C1 (stereo not given),-0.1%
COc1ccccc1C(=O)N1CCC2(CC1)CC(=O)Nc1ccccc1O2,-13.9%
COc1ccc(N2CCN(CC(O)COc3ccc(C)cc3C)CC2)cc1 (stereo not given),1.4%
Cc1nc(CCNC(=O)C2NCCc3[nH]cnc32)nc2c1CCCC2 (stereo not given),-7.9%
SMILES,Pf Dd2 growth
Cc1ccsc1C(=O)N1CCC(n2cc(-c3nc(-c4ccccc4)no3)nn2)CC1,i
COc1cccc(CC(=O)N2CCC3(CC2)N=C(c2ccccc2)NO3)c1,i
CN1CCOc2c(C(=O)NCCC(N)=O)cc(-c3ccccc3OC(F)(F)F)cc21,i
CC(C)C(=O)N[C@H]1[C@H](O)[C@H](O)C[C@@H]1c1ccc(N2CCOCC2)nc1,28.2%[44.1 µM]
CCN(C(=O)Cn1cc(C(=O)c2ccc(F)cc2)c(=O)c2ccc(C)nc21)c1cccc(C)c1,8.91µM*
CN1C(=O)CCCCC1C(=O)N1CCc2ccccc2C1 (stereo not given),-23.7%
O[C@H]1CC[C@@H](Cc2cc(-c3ccc(F)cc3)on2)O[C@@H]1CNC1CCNCC1,-20.1%[44.1 µM]
CC1(c2ccccc2)CCCN(c2cncc(C(=O)N3CCOCC3)n2)C1 (stereo not given),11.2µM*
COCC(=O)N1CCc2nc(C(C)C)nc(-c3ccc(O)cc3)c2C1,10.6%
OC1Cc2ccccc2C12CCN(Cc1cn(-c3ccccc3)nn1)CC2 (stereo not given),-11.6%
COc1ccc(-c2cn3c(n2)sc2cc(C(=O)Nc4cc(Cl)ccc4C)ccc23)cc1,-15.6%
O=C(c1ccccn1)N1CC[C@H]2COC(=O)N2c2cc(F)ccc2C1,5.1%[44.1 µM]
CC(C)c1ccc(C(=O)N2c3ccccc3CC2c2nc(C3CC3)no2)cc1 (stereo not given),16.6%[5.79 µM]
O=C(O)c1ccc(CN2C[C@H](O)C[C@H]2c2nc(-c3ccncc3)no2)cc1,-1.6%[44.1 µM]
CCc1nc2nccc(-c3ccc4c(c3)OCCCO4)n2n1,-9.7%
Cc1ccccc1OCCCCn1c(C2CC(=O)N(c3ccccc3Cl)C2)nc2ccccc21 (stereo not given),14.2%
COc1ccc(CNC(=O)CN2CC3CC(C2)[C@H]2CCCC(=O)N2C3)cc1 (stereo not given in full),-7.7%
Cc1noc(C)c1[S+](=O)([O-])N1CCc2nc(C(C)C)nc(-c3ccc(Cl)cc3)c2C1,i
COc1cc(-c2onc(C)c2C(=O)NCCC(c2ccccc2)c2ccccc2)cc(OC)c1OC,11.2µM*
COc1ccc(-n2nc(C3CCCN(C(=O)c4ccc(Cl)nc4)C3)[nH]c2=O)cc1 (stereo not given),-2.4%
CCOC(=O)CC1c2cc(OCC)c(OCC)cc2CCN1C(=O)Nc1cccc(Cl)c1 (stereo not given),-22.8%
CCOC(=O)c1cnc2cc(C(F)(F)F)ccc2c1Nc1cc(C)ccc1OC,9.0%
O=C(CCc1cccs1)N1CCOC(CCCc2ccccc2)C1 (stereo not given),-3.9%
COc1ccc(NC(=O)CSc2nc(-c3ccccc3)nc3cc(=O)[nH]n23)cc1,i
Cc1ccc(C2Cn3nnc(C(=O)NC4CCCCC4)c3CO2)cc1 (stereo not given),-5.0%
SMILES,Pf Dd2 growth
COc1ccc(CN2CCNc3cnc(OCc4cccnc4)cc3C2)cc1O,-2.4%[44.1 µM]
c1cc2nc(C3CCNCC3)[nH]c2cn1,-0.6%[44.1 µM]
CNC(=O)[C@@H]1C[C@H](Oc2cccnc2)CN1C(=O)CC1CCCCC1,7.1%
COc1ccc2cc1Nc1ccc(cc1)C[C@H](NCc1ccc(C)o1)C(=O)N(C)[C@@H](C(=O)NCc1ccccc1)C2,0.891µM*
Cc1ccc(-n2nc3c(N4CCC(C(=O)NC(C)c5ccccc5)CC4)nnc(C)c3c2C)cc1 (stereo not given),10µM*
COc1cc(NC(=O)C2CCN(c3cnc4ccccc4n3)CC2)cc(OC)c1OC,-18.6%
CC(=O)NC1CC2(CCN(C(=O)CCC(=O)OC(C)(C)C)CC2)Oc2ccccc21 (stereo not given),5.1%
CC(C)S(=O)(=O)c1oc(-c2cccs2)nc1S(=O)(=O)c1ccc(F)cc1,10µM*
Cc1oc(C(O)c2cncnc2)nc1C(=O)Nc1cccc([S+](C)(=O)[O-])c1 (stereo not given),-8.4%[44.1 µM]
Cc1oc2c(c1C(=O)N1CCN(c3ccccc3)CC1)CN(Cc1ccc(F)cc1)CC2,11.2µM*
O=C(c1ccccc1)N1CCCCC12Cc1ccccc1NC2=O (stereo not given),i
COCCOc1ccc(C(=O)N[C@@H]2CN(C(=O)Nc3cccc(C#N)c3)CCC[C@H]2O)cc1,i
CC1=C[C@@H](CNC(=O)C2CCC2)[C@H](C(C)C)C[C@H]1Cc1nc2ccc(F)cc2[nH]1,11.2µM*
O=C(N[C@@H]1CCN(Cc2ccc(-c3ccn[nH]3)o2)C[C@H]1O)c1cnccn1,-0.1%
CCC(CC)NC(=O)c1c(OCC2CC2)cc(=O)n2c1CCCCC2,72.7%
O=C1NCC2(CCN(CC3CCCCC3)CC2)Oc2ccccc21,3.4%
CC(C)(C)c1cnc([C@@H]2COCCN2Cc2ccc(Cl)cc2)[nH]1,3.98µM*
O=C(c1cccc(OC2CN(C3CCN(Cc4ccccc4)CC3)C2)c1)N1CCOCC1,i
COCCN1C(=O)[C@H]2CN(Cc3ccccc3)C[C@H]2C1=O,98.7%
O=C(Cn1c(-c2cccs2)cc2ccccc21)NCCCN1CCN(c2ccc(F)cc2)CC1,10µM*
CN1C[C@H](NCc2cccc(Cl)c2)CCC[C@@H](C(=O)NCc2cc(F)cc(F)c2)CC1=O,-23.9%
O=C1CCN(C(=O)c2cccc3[nH]ccc23)CCCC(C(=O)NCc2ccccc2)CCN1 (stereo not given),i

# Screening data deposited in PubChem by National Center for Advancing Translational Sciences (NCATS).
